Reference: the supplement of paper PMC12669032
Where “and” joins values, the source holds several entries; their conditions need not be identical. Equal values may be shown once. Unmarked numbers belong to inactive results.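 The calls were made as follows: active = AUC reduced over 20% with Padj below 0.05 in at least 2 of 3 replicates; inactive = otherwise.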

Assays:
Assay in all cases: growth AUC relative to DMSO control (median of replicates) (fraction); higher = more growth (less inhibition), active = hit call of the paper
Conditions in all cases: 20 µM; 24 h
Akkermansia muciniphila = system: Akkermansia muciniphila
Method in brief: (§1)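 Area under the growth curve was normalised to the plate median of solvent-only wells, or to row and column medians on the industrial chemical plate. Growth curves came from anaerobic gut bacterial monocultures in mGAM at 37 °C, seeded at OD600 0.05 with 20 µM compound (1% DMSO), and read at OD600 hourly for 24 h with the minimum OD set to 0. The value is the median of three biological replicates grown on separate days.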

Bacteroides caccae = system: Bacteroides caccae
Method in brief: as §1

Bacteroides clarus = system: Bacteroides clarus
Method in brief: as §1

Bacteroides dorei = system: Bacteroides dorei
Method in brief: as §1

Bacteroides stercoris = system: Bacteroides stercoris
Method in brief: as §1

[1] = system: Bacteroides thetaiotaomicron
Method in brief: as §1

Bacteroides uniformis = system: Bacteroides uniformis
Method in brief: as §1

[2] = system: Bifidobacterium longum subsp. longum
Method in brief: as §1

Clostridium difficile = system: Clostridium difficile
Method in brief: as §1

Collinsella aerofaciens = system: Collinsella aerofaciens
Method in brief: as §1

| Structure (SMILES) | growth AUC (Akkermansia muciniphila) | growth AUC (Bacteroides caccae) | growth AUC (Bacteroides clarus) | growth AUC (Bacteroides dorei) | growth AUC (Bacteroides stercoris) | growth AUC [1] | growth AUC (Bacteroides uniformis) | growth AUC [2] | growth AUC (Clostridium difficile) | growth AUC (Collinsella aerofaciens) |
| --- | --- | --- | --- | --- | --- | --- | --- | --- | --- | --- |
| Cc1cc(C)nc(NC(=O)NS(=O)(=O)c2ccccc2C(=O)OC2COC2)n1 | 1.03 | 0.952 | 0.973 | 0.945 | 1.04 | 0.752 (active) | 1.03 | 0.858 | 1.05 | 0.98 |
| O=c1oc2ccccc2c(O)c1C(CC(O)c1ccc(-c2ccc(Br)cc2)cc1)c1ccccc1 (stereo not given) | 1 | 0.438 (active) | 0.279 (active) | 0.563 (active) | 0.00869 (active) | 0.733 (active) | 0.703 (active) | 0.747 (active) | 0.327 (active) | 0.941 |
| COC(=O)N(C(=O)N1CO[C@@]2(C(=O)OC)Cc3cc(Cl)ccc3C2=N1)c1ccc(OC(F)(F)F)cc1 | 0.961 | 0.952 | 0.965 | 0.982 | 0.965 | 0.873 | 0.98 | 0.83 | 0.916 | 0.884 |
| CCC(C)Nc1c([N+](=O)[O-])cc(C(C)(C)C)cc1[N+](=O)[O-] (stereo not given) | 0.988 | 0.953 | 0.939 | 0.98 | 1.11 | 0.931 | 0.945 | 0.81 | 0.938 | 0.959 |
| COC(=O)/C=C(/C)OP(=O)(OC)OC | 1.05 and 1.08 | 0.952 and 0.906 | 1.02 and 1.08 | 0.879 and 1.01 | 0.938 and 1.2 | 0.992 and 0.984 | 0.981 and 0.997 | 1 and 1.06 | 0.956 and 1.01 | 0.959 and 0.989 |
| CC(C)(C)c1cc([N+](=O)[O-])cc([N+](=O)[O-])c1O | 0.623 | 0.973 | 0.742 (active) | 0.931 | 1.03 | 0.837 | 0.876 | 0.964 | 0.885 | 0.96 |
| CCNc1nc(NC(C)C)[nH]c(=O)n1 | 0.993 | 1 | 1.02 | 1.04 | 0.998 | 1 | 1.07 | 0.962 | 1.05 | 1.02 |
| N#Cc1c[nH]cc1-c1cccc2c1OC(F)(F)O2 | 0.837 | 0.959 | 0.918 | 0.953 | 0.85 | 0.953 | 0.999 | 0.91 | 0.978 | 0.992 |
| ClC1=C(Cl)C2(Cl)C3C(Cl)C=CC3C1(Cl)C2(Cl)Cl (stereo not given) | 1.1 | 1.01 | 1.01 | 0.958 | 1.08 | 0.99 | 0.983 | 0.932 | 0.963 | 0.951 |
| CC(Cc1ccc(C(C)(C)C)cc1)CN1CCCCC1 (stereo not given) | 0.735 | 0.963 | 0.951 | 1.01 | 1.15 | 0.974 | 1.02 | 0.99 | 0.971 | 0.959 |
| CCCOCC(=Nc1ccc(Cl)cc1C(F)(F)F)n1ccnc1 | 1.03 | 0.955 | 0.919 | 0.982 | 1.16 | 0.934 | 0.913 | 1.03 | 0.922 | 0.941 |
| C=CCOC(Cn1ccnc1)c1ccc(Cl)cc1Cl.O=S(=O)(O)O (stereo not given) | 0.744 | 0.949 | 0.925 | 1 | 0.994 | 0.931 | 0.977 | 0.843 | 0.884 | 0.845 |
| CNC(=O)O/N=C(\C)C(C)S(C)=O (stereo not given) | 0.963 | 0.997 | 0.976 | 0.996 | 1 | 0.983 | 0.997 | 0.996 | 1 | 0.995 |
| CC(Oc1ccc(Oc2ccc(Cl)cc2Cl)cc1)C(=O)O (racemic) | 0.812 | 0.991 | 0.875 | 0.997 | 0.851 | 0.989 | 0.98 | 0.903 | 1.02 | 0.995 |
